Compound activity from PubChem.
HIV TAR-Tat = HIV-1 TAR-Tat binding disruption; HIV-1 TAR RNA, Tat peptide displacement FRET; stronger effect = higher value; z-score (concentration not given with the values); hit rate 0.6% among 100,000; AID 1259389; active = z-score of 3 or more in at least 2 runs
CDC25B CDK2 inh = human CDC25B-CDK2/CyclinA binding inhibition; P30305+P24941; HTRF CDC25B-CDK2/CyclinA binding, anti-His/anti-Flag; stronger effect = higher value; z-score (test concentration not listed); hit rate 0.72% among 94,000; AID 1259370; in the data active = z-score above about 3.2
Starred values were filed as active, the others as inactive; x = no result shown. The list is not random: actives were taken first. Their share in the collection is about 0.86%.

SMILES	HIV TAR-Tat	CDC25B CDK2 inh
Cc1ccc(NC(=O)Nc2nnc(CC(=O)Nc3ccccc3)s2)cc1	x	0.1
CC(NC(=O)Cn1ncc2ccsc2c1=O)C12CC3CC(CC(C3)C1)C2 (stereo unspecified)	x	0.7
O=C1c2c(O)ccc(O)c2C(=O)c2c(NCCNCCO)ccc(NCCNCCO)c21	17*	-0.47
CCc1ccc(N2CSC3=C(C#N)C(c4cccc(F)c4)CC(=O)N3C2)cc1 (stereo unspecified)	0.58	5.2*
CSc1ccc(C2CC(=O)N3CN(c4cccc(C)c4)CSC3=C2C#N)cc1 (stereo unspecified)	-2.6	8.5*
COc1ccc(OC)c(CN2CCN(Cc3ccc4c(c3)OCO4)CC2)c1	0.34	-0.45
O=C(CCc1nc2cccnc2n1Cc1cccs1)Nc1ccc(Br)cc1	-4.1	0.19
CC(C)CCN1CSC2=C(C#N)C(c3ccc(Cl)cc3)CC(=O)N2C1 (stereo unspecified)	0.8	0.66
c1ccc(-c2noc(-c3cccc4ccccc34)n2)nc1	0.01	12*
Cc1cc(=O)cc(C)n1-c1ccc(C(=O)O)cc1	-1.7	0.84
CC(CCc1ccco1)NC(=O)CSc1c2c(nc3cc(Cl)ccc13)CCCC2 (stereo unspecified)	1.1	-0.79
COc1cc(OC)cc(C(=O)Nc2sc3c(c2C(N)=O)CCCC3)c1	x	-0.63
Cc1ccc(C)n1-c1ccc(SCC(=O)O)cc1	27*	0.36
Cc1ccnc(N2C(=O)c3ccccc3C2Nc2ccccc2)c1 (stereo unspecified)	1.2	0.36
CCCc1nn2c(=O)cc(CSc3nc(-c4ccco4)nc4cc(=O)[nH]n34)nc2s1	0.67	x
O=C(C1=C(O)C(=O)N(Cc2cccnc2)C1c1ccccc1)c1cccs1 (stereo unspecified)	0.26	-1.8
COc1ccc(S(=O)(=O)N(C(=O)c2ccco2)c2cc3sc(=O)oc3c3ccccc23)cc1	1.8	16*
O=C(O[C@@H]1Cc2c(O)cc(O)cc2O[C@@H]1c1cc(=O)c(O)c2c(O)c(O)cc([C@H]3Oc4cc(O)cc(O)c4C[C@H]3O)c2c1)c1cc(O)c(O)c(O)c1	30*	x
COc1cc2ncnc(SCC(=O)NNC(=O)C(C)C)c2cc1OC	x	-1.9
Brc1ccccc1Nc1nc2ccccc2n2cnnc12	-0.07	-0.99
COc1ccc(NC(=O)C(C)Sc2nnc(Cc3c(C)nc4ccccn4c3=O)n2C)cc1 (stereo unspecified)	-0.14	16*
CC1(C)CC(=O)C2=C(C1)Nc1ccccc1NC2c1ccccc1F (stereo unspecified)	-14	-1
COc1ccc(N2CSC3=C(C#N)C(c4ccc(Br)cc4)CC(=O)N3C2)cc1 (stereo unspecified)	-1.4	5.3*
CC(C)CNc1cc(N2CCCC2)c2noc3c2c1C(=O)c1ccccc1-3	0.45	-1.2
COc1ccc(SCC(O)CNCc2ccc(Cl)cc2)cc1 (stereo unspecified)	x	0.39
SMILES	HIV TAR-Tat	CDC25B CDK2 inh
COc1ccccc1-n1cnc2cc(NCc3ccco3)ccc21	-0.57	6.2
COc1cc(/C=c2\sc3nc4ccccc4n3c2=O)cc(Cl)c1OCc1ccccc1F	x	-2.7
Cc1cc(=O)c2c(O)c3c(cc2o1)OCC(C)CC3 (stereo unspecified)	2.7	x
Cc1c(C(=O)O)sc2ncnc(Nc3ccccc3)c12	-8.3	x
Cc1cc(C)n(CC(C)O)c(=O)c1C#N (stereo unspecified)	0.95	16*
Cc1ccc2cc(-c3noc(-c4ccco4)n3)c(=O)[nH]c2c1	0.78	2
O=C(CCc1nc2sc3c(c2c(=O)[nH]1)CCCCC3)N1CCN(Cc2ccc3c(c2)OCO3)CC1	10*	x
Cc1nc2cc(NCc3ccco3)ccc2n1C	-0.08	16*
Cc1sc(-n2cccc2CNCCCN(C)c2ccccc2)c(C(=O)O)c1C	0.97	x
O=S(=O)(c1ccc2[nH]c3c(c2c1)CCCC3)N1CCCCC1	-0.42	x
Cc1ccc(Nc2c(-c3ccc(Cl)cc3)nc3cnccn23)cc1	x	9.2
COc1ccccc1C1CC(=O)N2C(=C1C#N)SCC2(O)c1ccccc1 (stereo unspecified)	x	-7
Cc1nn(-c2nncc(-c3ccc(F)cc3)n2)c2c1C(c1ccc(C(=O)O)cc1)CC(=O)N2 (stereo unspecified)	3.7*	-2
O=C1N(Cc2ccccc2)C2CS(=O)(=O)CC2N1Cc1ccccc1 (stereo unspecified)	x	-0.11
O=C(NCCN1CCOCC1)c1ccc(N2CCSc3ncccc32)s1	0.55	x
Cc1nnc(NCc2cccs2)c2c1nnn2Cc1ccc(F)cc1	1.1	-0.54
CCc1ccc(-c2cn3nc(C(C)C)sc3n2)cc1	0.9	-0.75
CCc1nnc2c(N3CCc4ccccc43)nc3ccccc3n12	-0.77	x
Cc1ccc2nc(Nc3nc4c(c(=O)[nH]3)CCCC4)nc(C)c2c1	0.36	10
COCCCNc1nc2c(S(=O)(=O)c3ccccc3)nnn2c2ccccc12	1.1	-1.9
O=C(CSc1ccc(F)cc1)Nc1nc(-c2ccccn2)cs1	0.92	x
Cc1cccc(-c2cc(Nc3ccccc3Cl)nc(C)n2)c1	-0.73	1
CC1CCC(Nc2c(-c3ccc4c(c3)CCCC4)c(=O)c2=O)CC1 (stereo unspecified)	-0.97	x
CC1(C)N=C(N)N=C(N)N1c1c(Cl)cccc1Cl	x	7.9*
COC(=O)c1ccc(C2/C(=C(/O)c3ccc(C)cc3)C(=O)C(=O)N2c2cccnc2)cc1 (stereo unspecified)	0.97	12*
SMILES	HIV TAR-Tat	CDC25B CDK2 inh
CCOC(=O)c1c(-c2ccccc2)oc2ccc(O)c(CN3CCCCC3)c12	x	-2.4
Cc1cc2oc(C(=O)Nc3sc4c(c3C(=O)NCc3ccco3)CCC4)cc(=O)c2cc1C	12*	6.6*
CCC(C)Cn1c(C)c2c(=O)n(-c3nc4ccccc4s3)[nH]c2cc1=O (stereo unspecified)	1.2	-1.5
O=C(Cn1ncc2c3ccccc3n(Cc3ccc(Cl)cc3)c2c1=O)N1CCCC1	-1.4	-1.6
Cc1ccc2onc(CNC(=O)N3CCc4ccccc43)c2c1	0.12	x
O=C(Nc1ccc2c(c1)OCCO2)C1CCN(S(=O)(=O)c2ccc(Br)cc2)CC1	1.6	4.6*
COC(CNC(=O)COc1ccc(Cl)cc1Cl)OC	x	-1.5
COc1ccc(Oc2nc(N3CCCC3)c(Cl)c3c2N(CC2CCCO2)CCS3(=O)=O)cc1 (stereo unspecified)	-1.2	9.4*
O=C(O)c1ccccc1Nc1cc(N2CCCC2)c2noc3c2c1C(=O)c1ccccc1-3	7.5*	2.4
CCN(CC)S(=O)(=O)c1ccc2c(c1)N(CC(=O)NC1CCCC1)C(=O)C1CCCCN21 (stereo unspecified)	1.8	x
O=c1[nH]c(Nc2ccccc2)cc2ccccc12	-7.4	16*
COc1ccc(Cl)cc1NC(=O)CSc1nncn2c1cc1oc(C)cc12	3.2	x
Cc1ccc(OC(C)c2nc3ccccc3[nH]2)cc1C (stereo unspecified)	1.1	1.4
CCCN1CCN(c2cc(NCCCC(=O)O)c3c4c(onc24)-c2ccccc2C3=O)CC1	-5.8	-2
N#CC1=C2SCN(Cc3ccccc3)CN2C(=O)CC1c1cccc(Br)c1 (stereo unspecified)	-0.65	2.9
O=C1C(=O)N(Cc2ccccc2)c2ccccc21	2	0.31
O=C(Cc1ccccc1)N(c1ccc2oc(=O)sc2c1)S(=O)(=O)c1ccccc1	0.43	-1.9
O=C(CCCN1C(=O)c2cccnc2Oc2ccccc21)N1CCN(c2ccccn2)CC1	1.2	x
COc1cccc2c1NC(C(=O)O)C1CC=CC21 (stereo unspecified)	42*	0.71
